From PubChem BioAssay
Hits are enriched below; roughly 0.84% of the tested compounds scored in any of these assays.
SRC1 inh = inhibitors of human steroid receptor coactivator 1 (SRC1). Q15788. HEK293 GAL4-SRC1 luciferase reporter, luminescence. inhibition, % at 3.6 µM. 360,000 tested, 0.12% active;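 active means inhibition above the campaign mean plus 3 SD, with each screening campaign given its own cutoff, cut at about 60% in these data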;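 further: 0% = DMSO treated cells and 100% = gossypol at 36 µM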
NR2F2 inh = NR2F2 (human) inhibition, primary screen. 370,000 tested, 0.7% active. inhibition, % at 8.6 µM. AID 686940. HEK293T NGFI-A luciferase reporter, luminescence. P24468;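 active means inhibition above a per-plate cutoff, mean inhibition of test wells between control levels plus 3 SD, cut at about 38% in these data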;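 further: cells cotransfected with COUP-TFII expression vector driving the NGFI-A reporter; 0% = median of COUP-TF2 test wells and 100% = reporter-only cells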
NR5A2 inv ag = suppresses constitutive activity of human LRH-1 | O00482 | HEK293T StAR-luciferase reporter, LRH-1 transfected, 24 h | inhibition, % at 3.6 µM | 360,000 tested, 0.13% active | AID 602396;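 active means inhibition above the mean inhibition of all tested compounds plus 3 SD, cut at about 73% in these data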;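 further: 0% = DMSO wells and 100% = reporter-only cells lacking LRH-1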
NCOA3 inh = inhibitors of human steroid receptor coactivator 3 (SRC3); inhibition, % at 3.6 µM; 360,000 tested, 0.17% active; HEK293 GAL4-SRC3 luciferase reporter, luminescence; Q9Y6Q9;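 active means inhibition above a per-campaign cutoff, the mean of all compounds plus 3 SD, cut at about 60% in these data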;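 further: 0% = DMSO-treated cells and 100% = gossypol-treated cells at 36 µM; higher means less SRC3-driven luciferase light from the GAL4 reporter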
NCOA2 inhibitor = human SRC2 (NCOA2) inhibition; HEK293 GAL4-SRC2 luciferase reporter, luminescence; Q15596; 370,000 tested, 0.17% active; AID 651957; inhibition, % at 9 µM;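 active means inhibition above the mean inhibition of all tested compounds plus 3 SD, set per campaign, cut at about 52% in these data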;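 further: 0% = DMSO treated cells and 100% = cells given Gossypol at 36 µM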
VP16 Luc counter = VP16 inhibition counter-screen for COUP-TFII; 2,500 tested, 25% active; shares compounds with NR2F2 inh; HEK293 Gal4-VP16 luciferase reporter, luminescence; inhibition, % at 8.5 µM; in the data active means inhibition above about 13%
NR2F2 inh conf = COUP-TFII (NR2F2) inhibition, confirmation assay | shares compounds with NR2F2 inh | HEK293 NGFI-A luciferase reporter, luminescence | inhibition, % at 8.5 µM | 2,500 tested, 45% active | AID 687008;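 active means mean inhibition over three repeats above a set limit taken from the earlier primary screen, cut at about 38% in these data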;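 further: 100% = cells given the luciferase reporter alone without the COUP-TF2 vector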
The depositor's hits bear a star; . = not tested or not shown.

SMILES	SRC1 inh	NR2F2 inh	NR5A2 inv ag	NCOA3 inh	NCOA2 inhibitor	VP16 Luc counter	NR2F2 inh conf
O=C(N1CCC(n2nc(-c3ccccc3)oc2=O)CC1)C1(c2ccccc2)CCCC1	.	-2.2	.	.	.	.	.
COc1cccc(CN2C(=O)C(C)N(C(=O)c3ccccc3)c3ccccc32)c1 (centres undefined)	21.6	53.5*	2.3	29.0	9.8	0.1	29.9
Cc1ccc(NC(=O)C2CCN(S(=O)(=O)c3ccc4c(c3)NC(=O)C(C)S4)CC2)cc1Cl (centres undefined)	13.2	64.4*	0.8	20.6	18.2	12.6	46.9*
COc1ccc(OCc2cc(C(=O)N3CCCC(CO)C3)no2)c2ccccc12 (centres undefined)	-88.2	-36.7	-80.5	-78.5	-53.2	.	.
N#Cc1c(NCc2ccccc2)ccnc1NCc1cccnc1	4.8	44.0*	23.0	28.1	28.1	1.9	42.2*
COC(=O)c1ccc(S(=O)(=O)N2CCCN(Cc3ccccc3)CC2)n1C	12.5	-13.2	19.4	7.3	15.2	.	.
CC(COc1cccc([N+](=O)[O-])c1)CN1CCC(C(O)(c2ccccc2)c2ccccc2)CC1 (centres undefined)	.	-7.1	.	.	1.0	.	.
COc1ccc(C(=O)N2CCN(C3CCC(c4ccccc4)CC3)CC2)cc1OC (centres undefined)	-2.5	41.2*	-1.4	-9.9	22.4	9.7	18.3
CCCCC[n+]1cccc2c3ccccc3ccc21	51.3	64.2*	78.1*	56.6	-28.6	16.1*	59.9*
N#C/C(=N/Nc1ccc(OC(F)(F)F)cc1)C(N)=S	-2.2	38.0*	-15.2	31.9	20.5	-120.8	-54.0
O=C1c2cccc(OCC(=O)N3CCCc4ccccc43)c2CCN1Cc1cccnc1	14.7	39.8*	7.0	23.0	9.0	7.1	20.4
CCn1nc(C)cc1C(=O)NC1CCCc2c1cnn2-c1ccc(C)c(C)c1 (centres undefined)	5.5	54.3*	29.5	9.3	4.0	-5.2	39.6*
O=C(NC1CCCCN(Cc2ccc(Cl)cc2)C1=O)c1ccccc1 (centres undefined)	.	-39.6	.	.	24.8	.	.
CCOC(=O)c1c(C)n(-c2ccc(C)cc2)c2c(C(C(C)=O)C(=O)O)c(Br)c(O)c(O)c12 (centres undefined)	-14.6	17.9	-3.1	13.9	-7.2	.	.
COc1ccc(OC)c(S(=O)(=O)Nc2ccc(C(=O)Nc3cc(C)on3)cc2)c1	.	10.3	.	.	-6.7	.	.
O=C(Nc1cccc(S(=O)(=O)N2CCCCCC2)c1)C1CCN(C(=O)c2ccc(Cl)cc2)CC1	0.3	42.4*	-3.2	8.2	0.9	-2.6	8.6
O=C(CCl)Nc1cc(SCC(O)CO)cc([N+](=O)[O-])c1 (centres undefined)	27.6	69.2*	86.8*	70.4*	68.6*	27.6*	73.0*
COc1ccc(CN2CCN(C(=O)c3ccc(S(=O)(=O)N4CCCCCC4)cc3)CC2)cc1	24.9	62.6*	26.9	21.4	-33.8	3.0	48.1*
CCc1cccc(OCC(=O)Nc2ccc(C)c(S(=O)(=O)N3CCCCCC3)c2)c1	-9.8	40.1*	-8.6	21.3	7.4	2.7	18.4
CN(C)C(=O)c1ccc(NC(=O)c2cccc(S(=O)(=O)N3CCCc4ccccc43)c2)cc1	2.0	39.0*	-44.1	-15.9	13.6	-6.3	0.5
O=[N+]([O-])c1ccccc1/C=C/C1Nc2cccc3cccc(c23)N1	.	-2.7	.	.	-22.2	.	.
COc1ccc(S(=O)(=O)NCc2ccc(C(=O)N3CCN(Cc4ccccc4)CC3)cc2)cc1	9.9	18.0	5.9	4.2	27.3	.	.
CC(=O)Nc1cc2nc3ccccc3oc-2cc1=O	.	10.1	.	.	-29.0	.	.
C[C@H]1COc2c3ccc(I)cc3nn21	.	-34.7	.	.	-35.8	.	.
O=C(CCCc1nc(-c2ccccc2Cl)no1)NC1CCCC1	45.0	73.5*	25.6	62.5*	90.4*	-0.3	3.0
O=C(/C=C/c1ccc([N+](=O)[O-])cc1)c1ccccc(=O)c1O	0.8	42.8*	-0.3	36.8	-32.6	10.1	59.3*
CCCCOCCCNC(=O)C[C@@H]1C(=O)N(Cc2ccc(OC)cc2)/C2=C/CCCCC[C@@]21C(=O)OCC	.	-1.8	.	.	-15.5	.	.
